Results from article PMC11995724, “Antibiotic target discovery by integrated phenotypic and activity-based profiling of electrophilic fragments” (Cell chemical biology, 2025).
Screen size: about 3,200 compounds; about 110 (3.4%) showed an effect of 50% or more. Only a selection was taken, and strong results are over-represented in it overall.

Each compound was assayed on T1, V. cholerae SAD30. Conditions: relative growth, OD600, LB; 25 µM; inhibitor.
T1 construct: SAD30
Set-up: species or system S. aureus MSSA476 (TSB) or V. cholerae SAD30 (LB); 384-well bacterial growth screen at 25 uM, OD600 relative to DMSO control
In the case of `Cc1ccc(F)cc1NC(=O)CCl` [4-O03, 2-chloro-N-(5-fluoro-2-methylphenyl)acetamide], the “% of control remaining” value is reported as 106.103%. `Cc1cc(C)c(C(=O)CCl)c(C)c1` [10-C08, 2-chloro-1-(2,4,6-trimethylphenyl)ethan-1-one] was tested, and the “% of control remaining” value was 98.9675%. `CC(Cl)C(=O)N1CCN(c2cc(-c3ccccc3F)n[nH]2)CC1` (stereo not drawn) [6-N20, 2-chloro-1-{4-[3-(2-fluorophenyl)-1H-pyrazol-5-yl]piperazin-1-yl}propan-1-one] was tested, and the “% of control remaining” value was 84.7853%. For `N#Cc1ccccc1NC(=O)CCl` [5-P04, 2-chloro-N-(2-cyanophenyl)acetamide], the “% of control remaining” value was 116.339%. `Cl.O=C(CCl)c1ccncc1F` [10-I09, 2-chloro-1-(3-fluoropyridin-4-yl)ethan-1-one hydrochloride] was tested, and the “% of control remaining” value was 0%. `C=CC(=O)NCc1cn([C@@H]2COC[C@H]2OC)nn1` [1-J17, N-({1-[(3R,4S)-4-methoxyoxolan-3-yl]-1H-1,2,3-triazol-4-yl}methyl)prop-2-enamide] was tested, and the “% of control remaining” value was 85.0523%. For `Cc1cc(C)cc(-n2c(C)cc(C(=O)CCl)c2C)c1` [10-E04, 2-chloro-1-[1-(3,5-dimethylphenyl)-2,5-dimethyl-1H-pyrrol-3-yl]ethan-1-one], the “% of control remaining” value was 92.1099%. With `Cc1n[nH]c(C)c1C=C(C#N)C(=O)Nc1ccc(SC(F)F)cc1` [8-E08, 2-cyano-N-{4-[(difluoromethyl)sulfanyl]phenyl}-3-(3,5-dimethyl-1H-pyrazol-4-yl)prop-2-enamide] the “% of control remaining” value was 75.2549%. `Cc1nc(C#N)c(N2CCN(C(=O)CCl)CC2)o1` [5-L18, 5-[4-(2-chloroacetyl)piperazin-1-yl]-2-methyl-1,3-oxazole-4-carbonitrile] was tested, and the “% of control remaining” value was 96.3329%. With `C=CC(=O)N1CCOCC1c1noc(C)n1` (stereo not drawn) [3-O11, 1-[3-(5-methyl-1,2,4-oxadiazol-3-yl)morpholin-4-yl]prop-2-en-1-one] the “% of control remaining” value was 103.029%. In the case of `CCc1ccc(NC(=O)C(C#N)=Cc2cccnc2)cc1` [8-G04, 2-cyano-N-(4-ethylphenyl)-3-(pyridin-3-yl)prop-2-enamide], the “% of control remaining” value is reported as 83.8205%. With `CC(=O)NCCc1cc(C(=O)CCl)ccc1F` [10-O05, N-{2-[5-(2-chloroacetyl)-2-fluorophenyl]ethyl}acetamide] the “% of control remaining” value was 118.138%. With `C=CC(=O)NC(c1nc(C)cs1)C1CC1` (stereo not drawn) [3-D21, N-[cyclopropyl(4-methyl-1,3-thiazol-2-yl)methyl]prop-2-enamide] the “% of control remaining” value was 100.912%. With `COc1cc(C=C(C#N)C(=O)Nc2cccc(C)c2)c2c(c1)CC(C)O2` (stereo not drawn) [8-N22, 2-cyano-3-(5-methoxy-2-methyl-2,3-dihydro-1-benzofuran-7-yl)-N-(3-methylphenyl)prop-2-enamide] the “% of control remaining” value was 77.7022%. `CN(C)c1nc(N2CCOCC2)ncc1NC(=O)CCl` [5-M22, 2-chloro-N-[4-(dimethylamino)-2-(morpholin-4-yl)pyrimidin-5-yl]acetamide] was tested, and the “% of control remaining” value was 105.916%. With `CC(Cl)C(=O)N1CCN(Cc2cc(=O)n3ccsc3n2)CC1` (stereo not drawn) [6-P17, 7-{[4-(2-chloropropanoyl)piperazin-1-yl]methyl}-5H-[1,3]thiazolo[3,2-a]pyrimidin-5-one] the “% of control remaining” value was 97.5258%. In the case of `COc1ccccc1NC(=O)C(C)Cl` (stereo not drawn) [5-L20, 2-chloro-N-(2-methoxyphenyl)propanamide], the “% of control remaining” value is reported as 97.5097%. `C=CC(=O)NC(C)c1cn(-c2ccccc2)nn1` (stereo not drawn) [1-N04, N-[1-(1-phenyl-1H-1,2,3-triazol-4-yl)ethyl]prop-2-enamide] was tested, and the “% of control remaining” value was 110.893%. `COc1ccc(C(=O)CCl)c(OC)c1` [10-G18, 2-chloro-1-(2,4-dimethoxyphenyl)ethan-1-one] was tested, and the “% of control remaining” value was 111.748%. With `Cc1cc(C(=O)CCl)c(C)[nH]1` [10-J08, 2-chloro-1-(2,5-dimethyl-1H-pyrrol-3-yl)ethan-1-one] the “% of control remaining” value was 99.1233%. In the case of `C=CC(=O)N1CCCC(CS(=O)(=O)NC)C1` (stereo not drawn) [2-E18, N-methyl-1-[1-(prop-2-enoyl)piperidin-3-yl]methanesulfonamide], the “% of control remaining” value is reported as 95.4453%. For `Cc1cccc(CC(=O)CCl)c1` [10-I19, 1-chloro-3-(3-methylphenyl)propan-2-one], the “% of control remaining” value was 92.7333%. In the case of `O=C1CCc2cc(C(=O)CCl)c(F)cc2N1` [10-O20, 6-(2-chloroacetyl)-7-fluoro-1,2,3,4-tetrahydroquinolin-2-one], the “% of control remaining” value is reported as 36.6258%. With `CC(=O)Nc1ccc(C(=O)CCl)cc1` [10-O12, N-[4-(2-chloroacetyl)phenyl]acetamide] the “% of control remaining” value was 74.4983%. `N#Cc1cc([N+](=O)[O-])ccc1NC(=O)CCl` [4-O09, 2-chloro-N-(2-cyano-4-nitrophenyl)acetamide] was tested, and the “% of control remaining” value was 91.611%. With `CC(Cl)C(=O)NCCc1ccc(F)cc1` (stereo not drawn) [6-F06, 2-chloro-N-[2-(4-fluorophenyl)ethyl]propanamide] the “% of control remaining” value was 86.757%. In the case of `CCc1ccc(NC(=O)C(C)Cl)cc1` (stereo not drawn) [4-L15, 2-chloro-N-(4-ethylphenyl)propanamide], the “% of control remaining” value is reported as 96.9592%. `CCc1cccc2c(C(=O)CCl)c[nH]c12` [10-C12, 2-chloro-1-(7-ethyl-1H-indol-3-yl)ethan-1-one] was tested, and the “% of control remaining” value was 24.3133%. With `C=CC(=O)N(Cc1c(F)cc(C)cc1Cl)C1CCCOCC1` (stereo not drawn) [2-A13, N-[(2-chloro-6-fluoro-4-methylphenyl)methyl]-N-(oxepan-4-yl)prop-2-enamide] the “% of control remaining” value was 81.8585%. For `C=CC(=O)NCc1nc2ccccc2n1C1CC1` [2-N03, N-[(1-cyclopropyl-1H-1,3-benzodiazol-2-yl)methyl]prop-2-enamide], the “% of control remaining” value was 105.172%. `O=C(CCl)Nc1cc2c(cc1[N+](=O)[O-])OCCCO2` [4-O05, 2-chloro-N-(8-nitro-3,4-dihydro-2H-1,5-benzodioxepin-7-yl)acetamide] was tested, and the “% of control remaining” value was 108.001%. `CC(C)NC(=O)C(C#N)=Cc1ccc(Cl)cc1` [9-C09, 3-(4-chlorophenyl)-2-cyano-N-(propan-2-yl)prop-2-enamide] was tested, and the “% of control remaining” value was 85.3161%. With `CC(Cl)C(=O)Nc1cccc(Cl)c1` (stereo not drawn) [5-H22, 2-chloro-N-(3-chlorophenyl)propanamide] the “% of control remaining” value was 106.42%. For `O=C(CCl)Nc1ccc(F)c(F)c1F` [4-M05, 2-chloro-N-(2,3,4-trifluorophenyl)acetamide], the “% of control remaining” value was 104.033%. `C=CC(=O)N1CCC[C@H]1C(=O)Nc1cccc(C)n1` [1-B10, (2S)-N-(6-methylpyridin-2-yl)-1-(prop-2-enoyl)pyrrolidine-2-carboxamide] was tested, and the “% of control remaining” value was 90.0393%. For `O=C(CCl)Cc1c(F)cccc1Cl` [10-D20, 1-chloro-3-(2-chloro-6-fluorophenyl)propan-2-one], the “% of control remaining” value was 36.1582%. For `Cc1cc(C(=O)CCl)c(C)s1` [10-K16, 2-chloro-1-(2,5-dimethylthiophen-3-yl)ethan-1-one], the “% of control remaining” value was 28.6772%. With `Cc1ccccc1N1C(=O)CSC1=C(C#N)C(=O)N1CCCCC1` [8-B12, 2-[3-(2-methylphenyl)-4-oxo-1,3-thiazolidin-2-ylidene]-3-oxo-3-(piperidin-1-yl)propanenitrile] the “% of control remaining” value was 78.1101%. For `Cc1cc(C(=O)CCl)c(C)n1-c1ccc(Cl)cc1` [10-H18, 2-chloro-1-[1-(4-chlorophenyl)-2,5-dimethyl-1H-pyrrol-3-yl]ethan-1-one], the “% of control remaining” value was 103.331%. With `C=CC(=O)N(Cc1ccc(F)cn1)c1cnn(C2CCCC2)c1C` [1-D11, N-(1-cyclopentyl-5-methyl-1H-pyrazol-4-yl)-N-[(5-fluoropyridin-2-yl)methyl]prop-2-enamide] the “% of control remaining” value was 86.846%. `CC(=O)N1CCc2cc(C(=O)C(C)Cl)ccc21` (stereo not drawn) [10-L22, 1-(1-acetyl-2,3-dihydro-1H-indol-5-yl)-2-chloropropan-1-one] was tested, and the “% of control remaining” value was 100.214%. For `O=C(CCl)Nc1nccc(Cl)n1` [6-C19, 2-chloro-N-(4-chloropyrimidin-2-yl)acetamide], the “% of control remaining” value was 88.7288%. With `CCc1ccc(CC)c(C(=O)CCl)c1` [10-H14, 2-chloro-1-(2,5-diethylphenyl)ethan-1-one] the “% of control remaining” value was 95.8504%. In the case of `O=C(CCl)c1ccc(C(F)(F)F)cc1` [10-B10, 2-chloro-1-[4-(trifluoromethyl)phenyl]ethan-1-one], the “% of control remaining” value is reported as 79.174%. In the case of `Cl.O=C(CCl)c1ccncc1` [10-M09, 2-chloro-1-(pyridin-4-yl)ethan-1-one hydrochloride], the “% of control remaining” value is reported as -0.1559%. With `O=C(CCl)Cc1cc(Cl)cc(Cl)c1` [10-I15, 1-chloro-3-(3,5-dichlorophenyl)propan-2-one] the “% of control remaining” value was 20.7286%. For `Cc1ccccc1-n1c(C)cc(C(=O)CCl)c1C` [10-H20, 2-chloro-1-[2,5-dimethyl-1-(2-methylphenyl)-1H-pyrrol-3-yl]ethan-1-one], the “% of control remaining” value was 100.526%. In the case of `CN(C(=O)CCl)C1CCN(c2ccccc2F)C1=O` (stereo not drawn) [5-A18, 2-chloro-N-[1-(2-fluorophenyl)-2-oxopyrrolidin-3-yl]-N-methylacetamide], the “% of control remaining” value is reported as 104.066%.
